Assay [1] concerns MILI (PIWIL2) piRISC loaded with piRNA #1 (26 nt). Briefly: pre-steady-state target cleavage rate (min^-1); guide: piRNA #1 5'p-UGAGGUAGUAGGUUGUAUAGUAUCCA; higher = faster piRNA-guided slicing of the target. Conditions: auxiliary factor: 500 nM mouse GTSF1. The method in brief:
(§1)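 A burst-and-steady-state fit was used to obtain the pre-steady-state cleavage rate. The input data were sequencing reads of uncleaved targets, normalised to depth and to weakly complementary targets, from a […] transcribed, DNA-blocked target RNA library mixed with 1 nM active affinity-purified piRISC holding one synthetic guide, with or without 500 nM GTSF1 partner protein, in HEPES–potassium acetate buffer at 33 °C for 0–8 or 0–960 min. Three trials were pooled and k3 was capped at 0.0001 min^-1.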

The test system of assay [2] is EfPiwi piRISC loaded with piRNA #1 (26 nt). Briefly: pre-steady-state target cleavage rate (min^-1); auxiliary factor: 500 nM Ephydatia muelleri Gtsf1; guide: piRNA #1 5'p-UGAGGUAGUAGGUUGUAUAGUAUCCA; MIWI and MILI are mouse PIWI proteins and EfPiwi is from a freshwater sponge; tags in brackets are library labels; higher = faster piRNA-guided slicing of the target. The method in brief:
as §1

± gives the standard deviation.

Consider GGAGUGCAUACUAUACAACCUUCUACCUCA, for which the “pre-steady-state target cleavage rate” value was 0.00996 ± 0.002 in assay [1] and 0.00467 ± 0.0029 in assay [2].
For GGAGUGGAUACAAUACAACCUACUACCUGA the same measures were 0.0731 ± 0.011 and 0.00396 ± 0.0018.
GGAGACGAUACUUUACAACCUACUUCCUCA: the “pre-steady-state target cleavage rate” value turned out to be 0.019 ± 0.0078 in assay [1] and 0.00221 ± 0.002 in assay [2].
As for GGAGUGGAUACUAUACAACGUACUACCUCA, the entries for the “pre-steady-state target cleavage rate” value in assay [1] and in assay [2] were 0.0277 ± 0.0034 and 0.00682 ± 0.0022, respectively.
GGAGACCAUACUAUAGAACCUACUACCUCA: the “pre-steady-state target cleavage rate” value in assay [1] amounted to 0.116 ± 0.016; in assay [2], 0.00367 ± 0.0017.
GGAGACGAUACUAUACAACCUUCAACCUCA: the results for the “pre-steady-state target cleavage rate” value in assay [1] and in assay [2] were 0.00736 ± 0.0019 and 0.00247 ± 0.0013, respectively.
On to GGAGAGCAAACUAUACAACCUACUACCUCA, for which the “pre-steady-state target cleavage rate” value in assay [1] stood at 0.113 ± 0.019; in assay [2], 0.0127 ± 0.0059.
With GGAGAGGAUACUAUACAACCUACUACCAGA, the “pre-steady-state target cleavage rate” value in assay [1] turned out to be 0.0384 ± 0.0076; in assay [2] it was 0.00451 ± 0.0018.
In the case of GGAGACCAGUACUAUACAACCUACUACCUCA, the results for the “pre-steady-state target cleavage rate” value in assay [1] and in assay [2] were 0.177 ± 0.021 and 0.0152 ± 0.0063, respectively.
Consider GGAGACGAUACUAUACAACGUACUAGCUCA, for which the “pre-steady-state target cleavage rate” value in assay [1] came out at 0.00418 ± 0.0035; in assay [2], 0.00363 ± 0.0015.
Consider GGAGUGGAUACUAAACAUCCUACUACCUCA, for which the “pre-steady-state target cleavage rate” value was 0.242 ± 0.013 in assay [1] and 0.0059 ± 0.0024 in assay [2].
For GGAGAGGAUACUAUACAACCUACUACUCUCA the same measures were 0.123 ± 0.015 and 0.00775 ± 0.0031.
Take GGAGACCUUACUAUACAACCUACUACCCUCA: the “pre-steady-state target cleavage rate” value was determined as 0.17 ± 0.019 in assay [1] and 0.00416 ± 0.0023 in assay [2].
Turning to GGAGUGGAUACUAUUCAACGUACUACCUCA, the “pre-steady-state target cleavage rate” value in assay [1] came out at 0.0305 ± 0.004; in assay [2] it was 0.00373 ± 0.0014.
Turning to GGAGACGAUACUAUACAACCAACUACGUCA, the “pre-steady-state target cleavage rate” value is 0.00504 ± 0.0028 in assay [1] and 0.00251 ± 0.0018 in assay [2].
With GGAGACCAAUACUAUACAACCUACUACCUCA, the figures for the “pre-steady-state target cleavage rate” value in assay [1] and in assay [2] were 0.193 ± 0.021 and 0.5 ± 0.18, respectively.
Consider GGAGUGCAUACUAUUCAACCUACUACCUCA, for which the “pre-steady-state target cleavage rate” value in assay [1] came out at 0.182 ± 0.011; in assay [2], 0.00471 ± 0.0042.
Regarding GGAGACGAUACUAUAGAAGCUACUACCUCA, the figures for the “pre-steady-state target cleavage rate” value in assay [1] and in assay [2] were 0.16 ± 0.014 and 0.00294 ± 0.0013, respectively.
In the case of GGAGACGAUUCUAUACAACCUAGUACCUCA, the “pre-steady-state target cleavage rate” value in assay [1] turned out to be 0.07 ± 0.011; in assay [2], 0.00392 ± 0.0022.
On to GGAGUGGAUACAAUACAACCUACUACGUCA, for which the results for the “pre-steady-state target cleavage rate” value in assay [1] and in assay [2] were 0.0406 ± 0.0063 and 0.0038 ± 0.0016, respectively.
